Shiga toxin inh: blocks Shiga toxin action in Vero cells. Vero cells, Shiga toxin protein synthesis inhibition reporter. inhibition, % at 38.7 µM. 290,000 tested, 9.2% active. AID 2315; in the data active means inhibition mostly above about 28%, no sharp cut-off; inactive means mostly below about 43%; further: 0% is about no effect
Pf growth 48h: inhibits P. falciparum growth in the first generation, 48 h. P. falciparum luciferase growth in erythrocytes, 48 h. 310,000 tested, 5.9% active. Potency, µM (highest dose often 28.7 µM), for inactives: at the top dose activity change, negative = inhibition, actives largely listed as inhibitors. AID 504832; further: potency means the concentration at half of the fitted maximal effect; on the % scale 0 is the no-effect control and ±100 the full control effect
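Erythrocytes infected with P. falciparum carrying an integrated firefly luciferase reporter (2% hematocrit, 0.1% parasitemia final) were exposed to compounds in RPMI 1640 with 0.5% Albumax at 37 C, 5% CO2. Growth inhibition was scored as reduced luminescence.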
LmPK inh: blocks Leishmania mexicana pyruvate kinase activity; Potency, µM (titrated, usually from 57.5 µM), without a hit: at the top dose activity change, negative = inhibition, hits mostly inhibitors; purified LmPK, Kinase-Glo ATP luminescence, 1 h; 290,000 tested, 0.37% active; further: potency means the concentration at half of the fitted maximal effect; on the % scale 0 is the no-effect control and ±100 the full control effect
Target sequence (Q27686 whole entry, looked up): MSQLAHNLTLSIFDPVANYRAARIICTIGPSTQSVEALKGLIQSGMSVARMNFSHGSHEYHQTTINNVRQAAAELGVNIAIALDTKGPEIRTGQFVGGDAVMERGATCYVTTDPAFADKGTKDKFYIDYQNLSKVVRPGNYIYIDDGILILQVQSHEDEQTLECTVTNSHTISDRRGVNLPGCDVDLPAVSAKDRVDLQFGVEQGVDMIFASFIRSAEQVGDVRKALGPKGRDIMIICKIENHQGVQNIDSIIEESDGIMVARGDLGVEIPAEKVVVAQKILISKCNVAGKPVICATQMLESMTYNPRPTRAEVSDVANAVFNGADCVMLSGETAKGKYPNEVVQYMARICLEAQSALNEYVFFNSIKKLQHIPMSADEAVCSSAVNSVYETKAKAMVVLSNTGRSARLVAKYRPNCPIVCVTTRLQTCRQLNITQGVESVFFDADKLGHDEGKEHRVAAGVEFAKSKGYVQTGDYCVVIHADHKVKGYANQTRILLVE
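ATP generated from ADP (0.1 mM) and PEP (0.5 mM) by 0.1 nM LmPK over 1 h at room temperature (pH 7.2 imidazole buffer) was detected by coupled luciferase luminescence. Values were normalized to uninhibited and no-enzyme wells.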
Pf growth 96h: P. falciparum growth inhibition at 96 hour, primary screen for plastid delayed-death inhibitors. AID 504834. 320,000 tested, 6.9% active. Potency, µM (top dose mostly 28.7 µM), for inactives: top-dose activity change, negative = inhibition, hits mostly inhibitors. P. falciparum luciferase reporter growth, 96 h; further: potency means the concentration at half of the fitted maximal effect; on the % scale 0 is the no-effect control and ±100 the full control effect
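Parasite growth measured via integrated firefly luciferase reporter in P. falciparum. Infected erythrocytes at 2% hematocrit, 0.05% parasitemia final were treated 96 hours at 37 C under 5% CO2, and luminescence was read.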
CHX counter: affects cycloheximide protein synthesis inhibition readout, counter-screen | AID 2314 | max response, % | 300,000 tested, 12% active | cell reporter, cycloheximide protein synthesis inhibition counterscreen; in the data active means max response mostly above about 13%, no sharp cut-off; inactive means mostly below about 14%; further: read at 38.3 µM for the half of the compounds with a filed dose; 0% is about no effect
Numbers without * were called inactive; [ ] = dose if it differs, or a comment. The list is not random: actives were taken first. Their share in the collection is about 22%. Unless noted, the call rests on the fitted dose curve; in most records, active means well fitted inhibition curve with a large enough effect; inconclusive means small, poorly fitted or top-dose-only effect, or another doubt; inactive means no such curve, though single readings can be large or run the other way.

`CC(NC(=O)c1cc(COc2cccc(C(F)(F)F)c2)on1)c1nccs1` (centres undefined) gave Shiga toxin inh 56.8*, Pf growth 48h 15.1%, LmPK inh -13.0%, Pf growth 96h 33.3% and CHX counter 42.6*.
CS(=O)(=O)c1ccc2nc(N)sc2c1 was read as Shiga toxin inh 16.4, Pf growth 48h 31.3%, LmPK inh -1.9%, Pf growth 96h 2.3% and CHX counter 8.8.
`COC(=O)c1ccc(C23CC4(C2)[C@H](CN(CC2CCCCC2)[C@@H]4c2ccccc2)C3c2ccccc2)cc1` (some centres undefined) gave Shiga toxin inh -5.9, Pf growth 48h inconclusive, LmPK inh 2.8%, Pf growth 96h inconclusive and CHX counter -4.7.
Screening Cc1ccc(C)n1-c1ccc(N2CCOCC2)cc1 returned Shiga toxin inh 71.1, Pf growth 48h 10.4µM*, LmPK inh 5.0%, Pf growth 96h inconclusive and CHX counter 21.9*.
`COc1cc(C(=O)Nc2cc3c4c(c2)CC(=O)N4CCC3)cc(OC)c1OC` gave Pf growth 48h -20.8% and Pf growth 96h -17.8%.
COc1nc(N/N=C/c2ccccc2F)nc(N2CCCCC2)n1 was read as Shiga toxin inh 13.7, Pf growth 48h -2.0%, LmPK inh 0.4%, Pf growth 96h 49.2% and CHX counter 5.3.
For Cc1nc2cc(NC(=O)NCCC3=CCCCC3)ccc2o1 the results were Shiga toxin inh 56.6*, Pf growth 48h 87.4%, LmPK inh 2.1%, Pf growth 96h -13.8% and CHX counter 18.9*.
For CC1=C(C)SC(=C(C#N)c2nnc(N3CCOCC3)n2-c2ccccc2)S1 the results were Shiga toxin inh -31.2, Pf growth 48h inconclusive, LmPK inh 0.7%, Pf growth 96h 9.28µM* and CHX counter -2.6.
Screening O=C(Nc1ccccn1)c1ccco1 returned Shiga toxin inh 97.9, Pf growth 48h 102.6%, LmPK inh -11.4%, Pf growth 96h 80.5% and CHX counter 45.2*.
CCn1cc(C2N3CC4(C)CN2CC(C)(C3)C4=O)c2ccccc21 (centres undefined) was read as Shiga toxin inh -7.1, LmPK inh 8.2%, Pf growth 96h 38.0% and CHX counter -1.9.
For O=C(Nc1ccc(Cl)cc1Cl)C1CCC(=O)N1Cc1ccccc1Cl (centres undefined) the results were Shiga toxin inh -18.2, Pf growth 48h inconclusive, LmPK inh 2.3%, Pf growth 96h 8.28µM* and CHX counter -2.9.
For CC(C)(C)c1ccc(C(=O)NNc2cc(N3CCOCC3)nc(N3CCOCC3)n2)cc1 the results were Shiga toxin inh 9.5, Pf growth 48h 11.7µM*, LmPK inh -0.8%, Pf growth 96h -20.2% and CHX counter 0.8.
Cc1cc(NC(=O)CCCN2C(=O)c3cccc4cccc(c34)C2=O)no1 was read as Shiga toxin inh -25.0, Pf growth 48h 2.9%, LmPK inh 0.6%, Pf growth 96h inconclusive and CHX counter -1.6.
Screening C=CCc1cc(/C=N\NC(=O)CSc2nnc(CCCc3ccc(OC)c(C)c3)o2)cc(OC)c1O returned Shiga toxin inh -20.8, Pf growth 48h 3.7µM*, LmPK inh -1.9%, Pf growth 96h 2.94µM* and CHX counter -1.0.
Screening CCCn1c2ccccc2c2nnc(SCCN3CCOCC3)nc21 returned Shiga toxin inh -8.2, Pf growth 48h inconclusive, LmPK inh 0.4%, Pf growth 96h 0.3% and CHX counter -3.1.
For CCOc1ccc(C2C(C(=O)c3cccs3)=C(O)C(=O)N2CCN2CCOCC2)cc1 (centres undefined) the results were Shiga toxin inh 25.4*, Pf growth 48h -8.2%, LmPK inh 1.5%, Pf growth 96h 11.1% and CHX counter 28.3*.
For C=CCn1c2ccccc2c2nnc(SCN3C(=O)c4ccccc4C3=O)nc21 the results were Shiga toxin inh -13.9, Pf growth 48h 1.1%, LmPK inh -0.5%, Pf growth 96h -35.2% and CHX counter 7.8.
Screening CSc1ncccc1C(=O)OCc1ccccc1F returned Shiga toxin inh 66.5*, Pf growth 48h inconclusive, LmPK inh -11.2%, Pf growth 96h 1.5% and CHX counter 21.8*.
CCCc1cnc(N2CCN(C(=O)c3ccc(F)cc3)CC2)nc1 was read as Shiga toxin inh 29.8, Pf growth 48h inconclusive, LmPK inh 2.3%, Pf growth 96h inconclusive and CHX counter 3.9.

Source: PubChem (National Center for Advancing Translational Sciences (NCATS))
